Measured values published in PubChem BioAssay (EPA / NIEHS).
Several values for one entry are separate records, joined by “and”; a condition that tells them apart may be missing. Equal values may be shown once. Where a structure was tested more than once in an assay, its records may differ in their call. Activity calls are given as the source filed them. The calls were made as follows: active = hit-call score of the fitted dose curve at least 0.9, where 1 is the maximum; inactive = score below 0.9.

Experiment: ATG_SREBP_CIS: Attagene CIS-FACTORIAL HepG2 Assay for human Sterol Regulatory Element Binding (SREBP) (AID 2282962)
Details: HepG2 Attagene cis-factorial SREBP reporter, mRNA; actives raise or lower the signal
Procedure: ATG_CIS is a cell-based, multiplexed-readout assay that uses HepG2, a human liver cell line, with measurements taken at 24 hours after chemical dosing in a 24-well plate.ATG_SREBP_CIS is one of 52 assay component(s) measured or calculated from the ATG_CIS assay. It is designed to make measurements of mRNA induction, a form of inducible reporter, as detected with fluorescence intensity signals by Reverse transcription polymerase chain reaction (RT-PCR) and Capillary electrophoresis technology.Data from the assay component ATG_SREBP_CIS was analyzed into 1 assay endpoint. This assay endpoint, ATG_SREBP_CIS, was analyzed with bidirectional fitting relative to DMSO as the negative control and baseline of activity. Using a type of inducible reporter, measures of mRNA for gain or loss-of-signal activity can be used to understand the reporter gene at the transcription factor-level as they relate to the gene SREBF1. Furthermore, this assay endpoint can be referred to as a primary readout, because this assay has produced multiple assay endpoints where this one serves a reporter gene function. To generalize the intended target to other relatable targets, this assay endpoint is annotated to the dna binding intended target family, where the subfamily is basic helix-loop-helix leucine zipper.
Human liver HepG2 cells are transiently transfected with multiple reporter transcription units (MRTUs) in 6-well plates using FuGene 6 reagent (Roche; 3 ml FuGene/1 mg DNA). The MRTU constructs are regulated by a cis-regulating element (promoter). […] A major difference between the CIS and TRANS system is that in CIS activities of endogenous TFs are measured, whereas the TRANS assay evaluates changes in activities of exogenous, chimeric NR-Gal4 proteins. […] At the end of 24 hour incubation, total RNA was isolated using TriZol reagent (Invitrogen). The isolated RNA is then reverse-transcribed using oligo(dT) primer and Mo-MLV reverse transcriptase (Invitrogen) with DNAse I (Ambion) treatment for 30 min. The one-tenth of the produced cDNA was amplified by PCR using Taq DNA polymerase (Invitrogen) and two reporter sequence-specific primers. The PCR products were fluorescently labeled by primer extension with 6-arboxyfluorescein (6-FAM) 5'-labeled reporter sequence-specific primer (2 min at 95 C, 20 s at 68 C and 10 min at 72 C) and these products were digested with 5U of HpaI (New England Biolabs) for 2h at 37 C. The fragments were purified using Qiaquick PCR columns (Qiagen), analyzed on an ABI 3130xL genetic analyzer (Applied Biosystems) with peak positions identified by using a set of X-rhodamine (ROX)-labeled MapMarker1000 molecular weight standards (BioVentures). The raw capillary electrophoresis data was processed using Attagraph software (Attagene).

Which outcome does the source give for `CCOCCOCCO` here?
The outcome was “inactive”.

With `O=C1NC(=O)C(c2ccccc2)(c2ccccc2)N1` as the molecule, how does the outcome read?
Its outcome is “inactive”.

With `O=C(N[C@@H](c1ccccc1)[C@@H]1CCCCN1)c1cccc(C(F)(F)F)c1Cl` as the molecule, how does the AC50 read?
The AC50 was 8.09 µM (active).

With `CCCC[C@H]1CN(CC2CCOCC2)C(=O)OC12CCN(C1(C)CCN(C(=O)c3c(C)ncnc3C)CC1)CC2` as the molecule, how does the outcome read?
Its outcome is “inactive”.

For `C=CCCCCCCCCCCCC`, which outcome is on record?
The outcome was “inactive”.

For `CC1(C)C(=O)NC(=O)N1CO`, which AC50 is on record?
Its AC50 is 150 µM (active).

For `N[C@@H](Cc1c[nH]c2ccccc12)C(=O)O`, which outcome is on record?
The outcome was “inactive”.

Which AC50 does the source give for `CO[C@@H]1COCC[C@@H]1N[C@@H]1CC[C@@](C(=O)N2CCc3ncc(C(F)(F)F)cc3C2)(C(C)C)C1` here?
The AC50 was 77.7 µM (active).

For `COC(=O)[C@H]1[C@H]2C[C@@H]3c4[nH]c5cc(OC)ccc5c4CCN3C[C@H]2C[C@@H](OC(=O)c2cc(OC)c(OC)c(OC)c2)[C@@H]1OC`, which AC50 is on record?
The AC50 was 3.96 µM (active).

For `Nc1nc(Cl)nc2c1ncn2[C@H]1C[C@H](O)[C@@H](CO)O1`, which outcome is on record?
Its outcome is “inactive”.

For `S=c1[nH]c2ccccc2s1`, which AC50 is on record?
The AC50 was 59 µM (active).

For `O=C1CCCCC1`, which outcome is on record?
Its outcome is “inactive”.

Which outcome does the source give for `C/C=C/C=C/C(=O)O` here?
Its outcome is “inactive”.

With `C=CCc1ccc(OC)c(OC)c1` as the molecule, how does the outcome read?
The outcome was “inactive”.

For `CC(C)OC(=O)C(C)(C)Oc1ccc(C(=O)c2ccc(Cl)cc2)cc1`, which outcome is on record?
Its outcome is “inactive”.

Which AC50 does the source give for `CC(C)(O)c1ccc(CNC(=O)c2cccnc2Oc2ccc(F)cc2)cc1` here?
The AC50 was 44.6 µM (active).

Which outcome does the source give for `CC(=O)CC(c1ccccc1)c1c(O)c2ccccc2oc1=O` (stereo unspecified) here?
The outcome was “inactive”.

With `Cc1cn([C@H]2C=C[C@@H](CO)O2)c(=O)[nH]c1=O` as the molecule, how does the outcome read?
The outcome was “inactive”.

Which outcome does the source give for `O=NO` here?
The outcome was “inactive”.

Which AC50 does the source give for `CN(C)C(=O)NC1(c2ccccc2)CCN(CC[C@@]2(c3ccc(F)c(F)c3)CN(C(=O)c3ccccc3)CCO2)CC1` here?
The AC50 was 26.8 µM (active).

With `CN(C)C(=O)NC1(c2ccccc2)CCN(CCC[C@]2(c3ccc(Cl)c(Cl)c3)CCCN(C(=O)c3ccccc3)C2)CC1` as the molecule, how does the AC50 read?
The AC50 was 0.762 µM (active).

Which outcome does the source give for `CCCCCCCCCC[N+](C)(C)[O-]` here?
Its outcome is “inactive”.

Which outcome does the source give for `CC(C)NCC(O)c1ccc(O)c(O)c1` (stereo unspecified) here?
The outcome was “inactive”.

With `Cc1cc(SC2=C(O)C[C@@](CCc3ccc(N)cc3)(C(C)C)OC2=O)c(C(C)(C)C)cc1CO` as the molecule, how does the outcome read?
Its outcome is “inactive”.

With `COc1ccc(OC(F)(F)F)cc1CN[C@H]1CCCN[C@H]1c1ccccc1` as the molecule, how does the AC50 read?
The AC50 was 19.4 µM (active).

With `CN(C)CCCN1c2ccccc2Sc2ccc(Cl)cc21` as the molecule, how does the AC50 read?
Its AC50 is 6.99 µM (active).

Which AC50 does the source give for `Cc1ccc(C(C)(C)C)c(O)c1` here?
The AC50 was 161 µM (active).

With `CCCCCCCCCCCCCCCCO` as the molecule, how does the outcome read?
The outcome was “inactive”.

For `O=C1c2c(O)cccc2Cc2cccc(O)c21`, which outcome is on record?
The outcome was “inactive”.

Which AC50 does the source give for `Cc1c(C)c2c(c(C)c1O)CCC(C)(COc1ccc(CC3SC(=O)NC3=O)cc1)O2` (stereo unspecified) here?
The AC50 was 1.6 µM (active).

With `CCCCCCCC(=O)OC` as the molecule, how does the outcome read?
Its outcome is “inactive”.

For `Cn1cnc2c1c(=O)[nH]c(=O)n2C`, which outcome is on record?
Its outcome is “inactive”.

With `O=C1O[C@H]([C@H](O)CO)C(O)=C1O` as the molecule, how does the outcome read?
Its outcome is “inactive”.

For `COC(=O)CCC(=O)OC`, which outcome is on record?
The outcome was “inactive”.

Which outcome does the source give for `NCCOCCOCCN` here?
The outcome was “inactive”.

For `OCC(CO)n1cnc(-c2ccc(F)cc2)c1-c1ccnc(Oc2ccccc2)n1`, which outcome is on record?
The outcome was “inactive”.

Which outcome does the source give for `O=Cc1ccccc1C=O` here?
Its outcome is “inactive”.

For `CS(=O)(=O)c1ccc([C@@H](C[C@H]2CCC(=O)C2)C(=O)Nc2cnccn2)cc1Cl`, which outcome is on record?
The outcome was “inactive”.

With `CCCCC(CC)COP(=O)(OCC(CC)CCCC)OCC(CC)CCCC` (stereo unspecified) as the molecule, how does the outcome read?
The outcome was “inactive”.

Which outcome does the source give for `CC(=O)O[C@]1(C(C)=O)CC[C@H]2[C@@H]3C=C(Cl)C4=CC(=O)[C@@H]5C[C@@H]5[C@]4(C)[C@H]3CC[C@@]21C` here?
The outcome was “inactive”.

What about the AC50 of the same molecule?
Its AC50 is 29.5 µM (active) and 52.1 µM (active) and 34.3 µM (active).
